# Experimental data as given in the supplement of paper PMC8728848.
# Only a selection was taken, and the strongest signals are over-represented in it overall.
# How the values were obtained:
# Assay in all cases: glycan array binding signal (z-score within array); higher = stronger binding
# Settings in all cases: glycan notation: IUPAC condensed, linker removed
# [1] = molecular target: Man(a1-2)Man(a1-6)[Man(a1-3)]Man(a1-6)[Man(a1-2)Man(a1-2)Man(a1-3)]Man
# Method in brief: (§1)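 Columns mapping to the same glycan were averaged after glycan names were converted to IUPAC-condensed notation. The data come from 3228 arrays in the Consortium for Functional Glycomics database, limited to those with an available protein sequence. Binding is reported as a within-array Z-score averaged across arrays of one protein sequence and across linkers.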
# [2] = molecular target: Man(a1-3)[Man(a1-6)]Man(a1-6)[Man(a1-3)]Man(b1-4)GlcNAc(b1-4)GlcNAc
# Method in brief: as §1
# [3] = molecular target: Man(a1-3)[Man(a1-6)]Man(b1-4)GlcNAc(b1-4)[Fuc(a1-6)]GlcNAc
# Method in brief: as §1
# [4] = molecular target: Neu5Ac(a2-3)Gal(b1-3)GlcNAc(b1-2)Man(a1-3)[GlcNAc(b1-4)][Neu5Ac(a2-3)Gal(b1-3)GlcNAc(b1-2)Man(a1-6)]Man(b1-4)GlcNAc(b1-4)GlcNAc
# Method in brief: as §1
# [5] = molecular target: Neu5Ac(a2-3)Gal(b1-3)[Fuc(a1-4)]GlcNAc(b1-3)Gal(b1-3)[Fuc(a1-4)]GlcNAc
# Method in brief: as §1
# [6] = molecular target: Neu5Ac(a2-3)Gal(b1-3)[Neu5Ac(a2-6)]GalNAc
# Method in brief: as §1
# [7] = molecular target: Neu5Ac(a2-3)Gal(b1-4)GlcNAc(b1-3)Gal(b1-4)[Fuc(a1-3)]GlcNAc
# Method in brief: as §1
# [8] = molecular target: Neu5Ac(a2-3)Gal(b1-4)[Fuc(a1-3)]GlcNAc6S
# Method in brief: as §1
# [9] = molecular target: Neu5Ac(a2-6)Gal(b1-4)GlcNAc(b1-3)GalNAc
# Method in brief: as §1
# [10] = molecular target: Neu5Ac(a2-6)GlcNAc(b1-4)GlcNAc
# Method in brief: as §1
# [11] = molecular target: Neu5Gc(a2-3)Gal(b1-4)GlcNAc
# Method in brief: as §1
# [12] = molecular target: Fuc(a1-2)Gal(b1-3)GalNAc(a1-3)[Fuc(a1-2)]Gal(b1-4)Glc
# Method in brief: as §1
# [13] = molecular target: Fuc(a1-2)Gal(b1-3)GalNAc(b1-4)[Neu5Ac(a2-3)]Gal(b1-4)Glc
# Method in brief: as §1
# Fuc(a1-2)Gal(b1-3)GlcNAc = molecular target: Fuc(a1-2)Gal(b1-3)GlcNAc
# Method in brief: as §1
# [14] = molecular target: Fuc(a1-2)Gal(b1-3)GlcNAc(b1-3)GalNAc
# Method in brief: as §1
# [15] = molecular target: Fuc(a1-2)Gal(b1-4)GlcNAc(b1-2)[Fuc(a1-2)Gal(b1-4)GlcNAc(b1-4)]Man(a1-3)[Fuc(a1-2)Gal(b1-4)GlcNAc(b1-2)Man(a1-6)]Man(b1-4)GlcNAc(b1-4)GlcNAc
# Method in brief: as §1
# [16] = molecular target: Fuc(a1-2)Gal(b1-4)GlcNAc6S
# Method in brief: as §1
# [17] = molecular target: Fuc(a1-2)Gal(b1-4)[Fuc(a1-3)]GlcNAc(b1-2)[Fuc(a1-2)Gal(b1-4)[Fuc(a1-3)]GlcNAc(b1-4)]Man(a1-3)[Fuc(a1-2)Gal(b1-4)[Fuc(a1-3)]GlcNAc(b1-2)Man(a1-6)]Man(b1-4)GlcNAc(b1-4)GlcNAc
# Method in brief: as §1
# [18] = molecular target: Fuc(a1-2)[Gal(a1-3)]Gal(b1-4)GlcNAc(b1-2)Man(a1-3)[Fuc(a1-2)[Gal(a1-3)]Gal(b1-4)GlcNAc(b1-2)Man(a1-6)]Man(b1-4)GlcNAc(b1-4)GlcNAc
# Method in brief: as §1
# [19] = molecular target: Fuc(a1-2)[GalNAc(a1-3)]Gal(b1-3)GalNAc(a1-3)[Fuc(a1-2)]Gal(b1-4)GlcNAc
# Method in brief: as §1
# [20] = molecular target: Fuc(a1-2)[GalNAc(b1-3)]Gal
# Method in brief: as §1
# [21] = molecular target: Fuc(a1-3)[Gal(b1-4)]GlcNAc(b1-3)GalNAc
# Method in brief: as §1
# [22] = molecular target: Fuc(a1-3)[Gal(b1-4)]GlcNAc(b1-4)Gal(b1-4)[Fuc(a1-3)]GlcNAc(b1-4)Gal(b1-4)[Fuc(a1-3)]GlcNAc
# Method in brief: as §1
# [23] = molecular target: Fuc(a1-3)[Gal(b1-4)]GlcNAc(b1-6)[Gal(b1-3)GlcNAc(b1-3)]Gal(b1-4)Glc
# Method in brief: as §1
# Fuc(b1-3)GlcNAc = molecular target: Fuc(b1-3)GlcNAc
# Method in brief: as §1
# [24] = molecular target: Gal(a1-3)Fuc(a1-2)Gal(b1-4)GlcNAc(b1-3)[Gal(a1-3)Fuc(a1-2)Gal(b1-4)GlcNAc(b1-6)]GalNAc
# Method in brief: as §1
# Gal(b1-3)Gal = molecular target: Gal(b1-3)Gal
# Method in brief: as §1
# [25] = molecular target: Gal(b1-3)[Fuc(a1-4)]GlcNAc(b1-3)Gal(b1-4)GlcNAc
# Method in brief: as §1
# [26] = molecular target: Gal(b1-4)GalNAc(a1-3)[Fuc(a1-2)]Gal(b1-4)GlcNAc
# Method in brief: as §1
# [27] = molecular target: Gal(b1-4)GlcNAc(b1-2)Man(a1-3)[Man(a1-6)]Man(b1-4)GlcNAc(b1-4)GlcNAc
# Method in brief: as §1
# [28] = molecular target: Gal(b1-4)GlcNAc(b1-3)Gal(b1-4)GlcNAc(b1-3)Gal(b1-4)GlcNAc
# Method in brief: as §1
# [29] = molecular target: Gal(b1-4)GlcNAc(b1-3)Gal(b1-4)[Fuc(a1-3)GlcNAc(b1-6)]Gal(b1-4)Glc
# Method in brief: as §1
# [30] = molecular target: Gal(b1-4)GlcNAc(b1-6)GalNAc
# Method in brief: as §1
# Gal4S6S(b1-4)GlcNAc = molecular target: Gal4S6S(b1-4)GlcNAc
# Method in brief: as §1
# GalNAc(b1-3)Gal = molecular target: GalNAc(b1-3)Gal
# Method in brief: as §1
# [31] = molecular target: GlcNAc(b1-3)Gal(b1-4)GlcNAc
# Method in brief: as §1
# GlcNAc(b1-3)Man = molecular target: GlcNAc(b1-3)Man
# Method in brief: as §1
# Kdn(a2-3)Gal(b1-3)GlcNAc = molecular target: Kdn(a2-3)Gal(b1-3)GlcNAc
# Method in brief: as §1
# [32] = molecular target: Man(a1-2)Man(a1-2)Man(a1-6)[Man(a1-3)]Man
# Method in brief: as §1
# [33] = molecular target: Man(a1-2)Man(a1-3)[Man(a1-2)Man(a1-6)]Man(a1-6)[Man(a1-2)Man(a1-2)Man(a1-3)]Man
# Method in brief: as §1
# [34] = molecular target: Man(a1-2)Man(a1-6)[Man(a1-3)]Man(a1-6)[Man(a1-2)Man(a1-2)Man(a1-3)]Man(b1-4)GlcNAc(b1-4)GlcNAc
# Method in brief: as §1
# Man(a1-3)[Man(a1-6)]Man = molecular target: Man(a1-3)[Man(a1-6)]Man
# Method in brief: as §1
# [35] = molecular target: Man(a1-3)[Man(a1-6)]Man(a1-6)[Man(a1-2)Man(a1-3)]Man(b1-4)GlcNAc(b1-4)GlcNAc
# Method in brief: as §1
# [36] = molecular target: Man(a1-3)[Man(a1-6)]Man(a1-6)[Man(a1-3)]Man
# Method in brief: as §1
# [37] = molecular target: Neu5Ac(a2-3)Gal(b1-3)GalNAc(b1-4)[Neu5Ac(a2-8)Neu5Ac(a2-3)]Gal(b1-4)Glc
# Method in brief: as §1
# Neu5Ac(a2-3)Gal(b1-4)Glc = molecular target: Neu5Ac(a2-3)Gal(b1-4)Glc
# Method in brief: as §1
# [38] = molecular target: Neu5Ac(b2-6)Gal(b1-4)GlcNAc
# Method in brief: as §1
# [39] = molecular target: Neu5Gc(a2-3)Gal(b1-4)[Fuc(a1-3)]GlcNAc
# Method in brief: as §1
binder,measurement,setting,value
"StcE (Escherichia coli), O82882.2 (protein) ADNNSAIYFNTSQPINDLQGSLAAEVKFAQSQILPAHPKEGDSQPHLTSLRKSLLLVRPVKADDKTPVQVEARDDNNKILGTLTLYPPSSLPDTIYHLDGVPEGGIDFTPHNGTKKIINTVAEVNKLSDASGSSIHSHLTNNALVEIHTANGRWVRDIYLPQGPDLEGKMVRFVSSAGYSSTVFYGDRKVTLSVGNTLLFKYVNGQWFRSGELENNRITYAQHIWSAELPAHWIVPGLNLVIKQGNLSGRLNDIKIGAPGELLLHTIDIGMLTTPRDRFDFAKDKEAHREYFQTIPVSRMIVNNYAPLHLKEVMLPTGELLTDMDPGNGGWHSGTMRQRIGKELVSHGIDNANYGLNSTAGLGENSHPYVVAQLAAHNSRGNYANGIQVHGGSGGGGIVTLDSTLGNEFSHEVGHNYGLGHYVDGFKGSVHRSAENNNSTWGWDGDKKRFIPNFYPSQTNEKSCLNNQCQEPFDGHKFGFDAMAGGSPFSAANRFTMYTPNSSAIIQRFFENKAVFDSRSSTGFSKWNADTQEMEPYEHTIDRAEQITASVNELSESKMAELMAEYAVVKVHMWNGNWTRNIYIPTASADNRGSILTINHEAGYNSYLFINGDEKVVSQGYKKSFVSDGQFWKERDVVDTREARKPEQFGVPVTTLVGYYDPEGTLSSYIYPAMYGAYGFTYSDDSQNLSDNDCQLQVDTKEGQLRFRLANHRANNTVMNKFHINVPTESQPTQATLVCNNKILDTKSLTPAPEGLTYTVNGQALPAKENEGCIVSVNSGKRYCLPVGQRSGYSLPDWIVGQEVYVDSGAKAKVLLSDWDNLSYNRIGEFVGNVNPADMKKVKAWNGQYLDFSKPRSMRVVYK",glycan array binding signal (z-score),[1],-0.148
same,glycan array binding signal (z-score),[2],-0.198
same,glycan array binding signal (z-score),[3],-0.049
same,glycan array binding signal (z-score),[4],-0.142
same,glycan array binding signal (z-score),[5],4.08
same,glycan array binding signal (z-score),[6],8.93
same,glycan array binding signal (z-score),[7],-0.162
same,glycan array binding signal (z-score),[8],2.84
same,glycan array binding signal (z-score),[9],2.78
same,glycan array binding signal (z-score),[10],-0.156
same,glycan array binding signal (z-score),[11],-0.113
"BC2L-D C-terminal domain (Burkholderia cenocepacia), Q39MQ9_BURS3 (protein) LVIVDAVTLLSAYPEASRDPAAPTVIDGRHLYVVSPGDAAQLGHNDSRLFTGLSPGDQLHLRETALALRAEVSVLFIRFALKDAGIVAPIELEVRDAATAVPDADDLLHPSCRPLKDHYWRSDVLAAGATTCTADFAVCDRDGTVSGYFRWETSIEIAGSQPDTKQPGFKPSSDRNGNFSLPPNTAFKAIFYANAADRQDLKLFIDDAPEPAATFVGNSEDGVRLFTLNSKGGKIRIEASANGRQSATDARLAPLSAGDTVWLGWLGAEDGADADYNDGIVILQWPIT",glycan array binding signal (z-score),[12],-0.158
same,glycan array binding signal (z-score),[13],0.376
same,glycan array binding signal (z-score),Fuc(a1-2)Gal(b1-3)GlcNAc,0.536
same,glycan array binding signal (z-score),[14],-0.16
same,glycan array binding signal (z-score),[15],-0.137
same,glycan array binding signal (z-score),[16],0.114
same,glycan array binding signal (z-score),[17],-0.147
same,glycan array binding signal (z-score),[18],-0.167
same,glycan array binding signal (z-score),[19],-0.169
same,glycan array binding signal (z-score),[20],-0.242
same,glycan array binding signal (z-score),[21],-0.164
same,glycan array binding signal (z-score),[22],0.024
same,glycan array binding signal (z-score),[23],-0.165
same,glycan array binding signal (z-score),Fuc(b1-3)GlcNAc,-0.241
same,glycan array binding signal (z-score),[24],-0.159
same,glycan array binding signal (z-score),Gal(b1-3)Gal,-0.242
same,glycan array binding signal (z-score),[25],-0.137
same,glycan array binding signal (z-score),[26],-0.242
same,glycan array binding signal (z-score),[27],0.676
same,glycan array binding signal (z-score),[28],-0.242
same,glycan array binding signal (z-score),[29],-0.165
same,glycan array binding signal (z-score),[30],-0.2
same,glycan array binding signal (z-score),Gal4S6S(b1-4)GlcNAc,-0.243
same,glycan array binding signal (z-score),GalNAc(b1-3)Gal,-0.243
same,glycan array binding signal (z-score),[31],-0.241
same,glycan array binding signal (z-score),GlcNAc(b1-3)Man,-0.243
same,glycan array binding signal (z-score),Kdn(a2-3)Gal(b1-3)GlcNAc,-0.242
same,glycan array binding signal (z-score),[32],5.14
same,glycan array binding signal (z-score),[33],4.23
same,glycan array binding signal (z-score),[1],5.62
same,glycan array binding signal (z-score),[34],6.24
same,glycan array binding signal (z-score),Man(a1-3)[Man(a1-6)]Man,4.31
same,glycan array binding signal (z-score),[35],6.86
same,glycan array binding signal (z-score),[36],5.02
same,glycan array binding signal (z-score),[2],3.67
same,glycan array binding signal (z-score),[37],-0.154
same,glycan array binding signal (z-score),Neu5Ac(a2-3)Gal(b1-4)Glc,-0.248
same,glycan array binding signal (z-score),[8],-0.244
same,glycan array binding signal (z-score),[38],-0.248
same,glycan array binding signal (z-score),[39],-0.236
